In PubChem BioAssay (NCI):
Compounds without any hit were thinned out: in the full panel of roughly 83,000, 20% have a hit.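 96-well plates, one dose, 48 hours. Percent growth reported; active if below 10.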 Unmarked numbers belong to inactive results. The source made the active and inactive calls.

Tests used:
Test in all cases: NCI-60 one-dose screen, 48 h (100 = growth as untreated, 0 = no growth, -100 = all killed)
Details in all cases: 10 µM unless noted
SK-MEL-2 melanoma = tested on: SK-MEL-2 melanoma
EKVX NSCLC = tested on: EKVX NSCLC
SN12C renal = tested on: SN12C renal
UO-31 renal = tested on: UO-31 renal
TK-10 renal = tested on: TK-10 renal
ACHN renal = tested on: ACHN renal
CAKI-1 renal = tested on: CAKI-1 renal
A498 renal = tested on: A498 renal
CCRF-CEM leukemia = tested on: CCRF-CEM leukemia
MOLT-4 leukemia = tested on: MOLT-4 leukemia
RPMI-8226 leukemia = tested on: RPMI-8226 leukemia
OVCAR-8 ovarian = tested on: OVCAR-8 ovarian
OVCAR-5 ovarian = tested on: OVCAR-5 ovarian
OVCAR-4 ovarian = tested on: OVCAR-4 ovarian
SK-OV-3 ovarian = tested on: SK-OV-3 ovarian
IGROV1 ovarian = tested on: IGROV1 ovarian
OVCAR-3 ovarian = tested on: OVCAR-3 ovarian
HS 578T breast = tested on: HS 578T breast
NCI/ADR-RES ovarian = tested on: NCI/ADR-RES ovarian

## Cc1onc2c(-c3ccccc3)n[nH]c(=O)c12
SK-MEL-2 melanoma
  growth: 135%
EKVX NSCLC
  growth: 62.8%
SN12C renal
  growth: 101%
UO-31 renal
  growth: 106%
TK-10 renal
  growth: 78.9%
ACHN renal
  growth: 107%
CAKI-1 renal
  growth: 74.1%
A498 renal
  growth: 90.2%
CCRF-CEM leukemia
  growth: 106%
MOLT-4 leukemia
  growth: 76%
RPMI-8226 leukemia
  growth: 107%
OVCAR-8 ovarian
  growth: 116%
OVCAR-5 ovarian
  growth: 98.8%
OVCAR-4 ovarian
  growth: 108%
SK-OV-3 ovarian
  growth: 87.1%
IGROV1 ovarian
  growth: 140%
OVCAR-3 ovarian
  growth: 106%
HS 578T breast
  growth: 127%
NCI/ADR-RES ovarian
  growth: 106%

## O=C(S)CNC(=O)c1ccccc1
SK-MEL-2 melanoma
  growth: 101%
EKVX NSCLC
  growth: 95.8%
SN12C renal
  growth: 95.6%
UO-31 renal
  growth: 76.5%
TK-10 renal
  growth: 91.6%
ACHN renal
  growth: 103%
CAKI-1 renal
  growth: 90.7%
A498 renal
  growth: 83.5%
CCRF-CEM leukemia
  growth: 89.9%
MOLT-4 leukemia
  growth: 87.7%
RPMI-8226 leukemia
  growth: 94.5%
OVCAR-8 ovarian
  growth: 101%
OVCAR-5 ovarian
  growth: 93.1%
OVCAR-4 ovarian
  growth: 110%
SK-OV-3 ovarian
  growth: 89.4%
IGROV1 ovarian
  growth: 105%
OVCAR-3 ovarian
  growth: 101%
HS 578T breast
  growth: 79.5%
NCI/ADR-RES ovarian
  growth: 96.5%

## NC1=C(c2nn[nH]n2)C(c2ccccc2Cl)c2ccc3ccccc3c2O1 (stereo not given)
SK-MEL-2 melanoma
  growth: 89.7%
EKVX NSCLC
  growth: 90.7%
SN12C renal
  growth: 84%
UO-31 renal
  growth: 60%
TK-10 renal
  growth: 74.9%
ACHN renal
  growth: 77.5%
CAKI-1 renal
  growth: 36.9%
A498 renal
  growth: 48%
CCRF-CEM leukemia
  growth: 77.5%
MOLT-4 leukemia
  growth: 70.9%
RPMI-8226 leukemia
  growth: 71.7%
OVCAR-8 ovarian
  growth: 86%
OVCAR-5 ovarian
  growth: 109%
OVCAR-4 ovarian
  growth: 81.5%
SK-OV-3 ovarian
  growth: 86.2%
IGROV1 ovarian
  growth: 63.2%
OVCAR-3 ovarian
  growth: 69.6%
HS 578T breast
  growth: 80.3%
NCI/ADR-RES ovarian
  growth: 55.9%

## COc1cccc(OC)c1C(=O)N[C@@H]1C(=O)N2[C@@H]1SC(C)(C)[C@@H]2C(=O)O
SK-MEL-2 melanoma
  growth: 101%
EKVX NSCLC
  growth: 104%
SN12C renal
  growth: 97.7%
UO-31 renal
  growth: 84.9%
TK-10 renal
  growth: 106%
ACHN renal
  growth: 98.4%
CAKI-1 renal
  growth: 94.2%
A498 renal
  growth: 121%
CCRF-CEM leukemia
  growth: 99.8%
MOLT-4 leukemia
  growth: 94.6%
RPMI-8226 leukemia
  growth: 102%
OVCAR-8 ovarian
  growth: 107%
OVCAR-5 ovarian
  growth: 110%
OVCAR-4 ovarian
  growth: 104%
SK-OV-3 ovarian
  growth: 99.5%
IGROV1 ovarian
  growth: 99.6%
OVCAR-3 ovarian
  growth: 119%
HS 578T breast
  growth: 114%
NCI/ADR-RES ovarian
  growth: 101%

## Cc1ccc(C2CC(c3ccc(Nc4ccnc5cc(Cl)ccc45)cc3)=NN2C=O)cc1 (stereo not given)
SK-MEL-2 melanoma
  growth: 72.2%
EKVX NSCLC
  growth: 50.1%
SN12C renal
  growth: 55.1%
UO-31 renal
  growth: 31.9%
TK-10 renal
  growth: 83.2%
ACHN renal
  growth: 34.8%
CAKI-1 renal
  growth: 49%
A498 renal
  growth: 73.4%
CCRF-CEM leukemia
  growth: 28.2%
MOLT-4 leukemia
  growth: 31.8%
RPMI-8226 leukemia
  growth: 19.8%
OVCAR-8 ovarian
  growth: 59.8%
OVCAR-5 ovarian
  growth: 94.8%
OVCAR-4 ovarian
  growth: 38.7%
SK-OV-3 ovarian
  growth: 84.8%
IGROV1 ovarian
  growth: 48.2%
OVCAR-3 ovarian
  growth: 30.6%
HS 578T breast
  growth: 61.8%
NCI/ADR-RES ovarian
  growth: 42.3%

## CC(=O)Oc1ccccc1C(=O)N=C1[Se]CCCN1C(=O)c1ccccc1OC(C)=O
SK-MEL-2 melanoma
  growth: 91.4%
EKVX NSCLC
  growth: 75.7%
SN12C renal
  growth: -15.2% (active)
UO-31 renal
  growth: -55.8% (active)
TK-10 renal
  growth: 6.56% (active)
ACHN renal
  growth: 20.8%
CAKI-1 renal
  growth: 52.5%
A498 renal
  growth: 68.6%
CCRF-CEM leukemia
  growth: 22.1%
MOLT-4 leukemia
  growth: 9.25% (active)
RPMI-8226 leukemia
  growth: 80.8%
OVCAR-8 ovarian
  growth: 47%
OVCAR-5 ovarian
  growth: 90.8%
OVCAR-4 ovarian
  growth: 78.8%
SK-OV-3 ovarian
  growth: 141%
IGROV1 ovarian
  growth: 11.7%
OVCAR-3 ovarian
  growth: 7.64% (active)
HS 578T breast
  growth: 24.9%
NCI/ADR-RES ovarian
  growth: 29%

## CSc1ncccc1C(=O)OCC(=O)Nc1oc(C)c2c(C)n[nH]c(=O)c12
SK-MEL-2 melanoma
  growth: 92.5%
EKVX NSCLC
  growth: 71%
SN12C renal
  growth: 103%
UO-31 renal
  growth: 91.7%
TK-10 renal
  growth: 102%
ACHN renal
  growth: 106%
CAKI-1 renal
  growth: 112%
A498 renal
  growth: 116%
CCRF-CEM leukemia
  growth: 79%
MOLT-4 leukemia
  growth: 99.4%
RPMI-8226 leukemia
  growth: 72.8%
OVCAR-8 ovarian
  growth: 98.6%
OVCAR-5 ovarian
  growth: 94.3%
OVCAR-4 ovarian
  growth: 104%
SK-OV-3 ovarian
  growth: 96%
IGROV1 ovarian
  growth: -4.78% (active)
OVCAR-3 ovarian
  growth: 106%
HS 578T breast
  growth: 104%
NCI/ADR-RES ovarian
  growth: 102%

## Cc1nc2ccccc2c(/C=C/c2ccccc2)c1C(=O)/C=C/c1ccc(C(F)(F)F)cc1
SK-MEL-2 melanoma
  growth: -22.5% (active)
EKVX NSCLC
  growth: -28.8% (active)
SN12C renal
  growth: -61.5% (active)
UO-31 renal
  growth: -96.9% (active)
TK-10 renal
  growth: -51.2% (active)
ACHN renal
  growth: -98.4% (active)
CAKI-1 renal
  growth: -76.6% (active)
A498 renal
  growth: -59.4% (active)
CCRF-CEM leukemia
  growth: 9.14% (active)
MOLT-4 leukemia
  growth: 4.69% (active)
RPMI-8226 leukemia
  growth: -29.1% (active)
OVCAR-8 ovarian
  growth: 10.3%
OVCAR-5 ovarian
  growth: -34.6% (active)
OVCAR-4 ovarian
  growth: -42.8% (active)
SK-OV-3 ovarian
  growth: 7.69% (active)
IGROV1 ovarian
  growth: -72.4% (active)
OVCAR-3 ovarian
  growth: -86.5% (active)
HS 578T breast
  growth: -10.9% (active)
NCI/ADR-RES ovarian
  growth: -1.24% (active)

## C/C(=C\C(=O)c1ccc(Cl)cc1)c1ccc(Cl)cc1
SK-MEL-2 melanoma
  growth: 98%
EKVX NSCLC
  growth: 79%
SN12C renal
  growth: 103%
UO-31 renal
  growth: 59.3%
TK-10 renal
  growth: 74.7%
ACHN renal
  growth: 98.3%
CAKI-1 renal
  growth: 87.8%
A498 renal
  growth: 104%
CCRF-CEM leukemia
  growth: 88.4%
MOLT-4 leukemia
  growth: 92.6%
RPMI-8226 leukemia
  growth: 75%
OVCAR-8 ovarian
  growth: 95.5%
OVCAR-5 ovarian
  growth: 62.3%
OVCAR-4 ovarian
  growth: 67.3%
SK-OV-3 ovarian
  growth: 94.3%
IGROV1 ovarian
  growth: 76.3%
OVCAR-3 ovarian
  growth: 99.2%
HS 578T breast
  growth: 96.6%
